In PubChem BioAssay (NCI):
This is part of a sample that, as a whole, favours compounds with a hit. Of some 83,000 tested, about 20% had one in any assay.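 Note: values are percent growth. 100 is the growth of untreated cells, values between 100 and 0 indicate rising inhibition; between -100 and 0 indicates cell death.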 Activity calls are given as the source filed them. The calls were made as follows: active = growth percent below 10; inactive = the rest.

These compounds were tested on MDA-MB-468 breast (assay: NCI-60 one-dose screen, 48 h (100 = growth as untreated, 0 = no growth, -100 = all killed)). Settings: 10 µM unless noted.

Compound	growth
O=Cc1c(OCc2cnnn2CC(=O)Nc2ccc(Br)cc2)ccc2ccccc12	95.6% (inactive)
Cc1cc(C)c2c(n1)sc1c(Nc3ccc(O)cc3)ncnc12	23.8% (inactive)
O=C1CC(c2cccc(F)c2)c2c(n[nH]c2-c2ccc(Cl)cc2)N1 (stereo not given)	68.4% (inactive)
O=C1CCCN1C(O)CCN(Cc1ccccc1)Cc1ccc(Cl)cc1 (stereo not given)	113% (inactive)
Nc1nc2c(c(-c3nc(N)nc4c3CCc3ccccc3-4)n1)CCc1ccccc1-2	112% (inactive)
C=C(C)[C@H]1CC/C(C)=C/CC[C@]2(C)O[C@H]2CC/C(C=O)=C\C1O (stereo not given in full)	126% (inactive)
O=C(N/N=C\c1cc(Br)cc(Br)c1O)N/N=C/c1cc(Br)cc(Br)c1O	57.7% (inactive)
CN(C)c1ccc(-c2ccc(-c3ccc(C(=N)N)c(F)c3)s2)cc1	-83.6% (active)
CC/C(=C(/c1ccc(Cl)cc1)c1ccc(OCCN2CCCCC2)cc1)c1ccc(OC)cc1	26.5% (inactive)
Cc1cccc2ccccc12	103% (inactive)
COc1cccc(-c2nn(-c3ccccc3)cc2-c2ccnc(NCCNS(=O)(=O)c3ccccc3)c2)c1	14.5% (inactive)
O=C(Nc1cc([N+](=O)[O-])c2[nH]c(=O)c3ccccc3c2c1)C(F)(F)F	-15.2% (active)
CCCCn1c2cc(OCc3cn(-c4ccc(Cl)cc4)nn3)ccc2c2ccnc(C)c21	22.3% (inactive)
Cn1cc(-c2csc(-c3cn(CCNC(=O)OC(C)(C)C)c4ccccc34)n2)c2cccnc21	23.4% (inactive)
CC(=O)O[C@@]12CO[C@@H]1C[C@H](O)[C@@]1(C)C(=O)[C@H](O)C3=C(C)[C@@H](OC(=O)[C@H](O)[C@@H](NC(=O)OC(C)(C)C)c4ccccc4)C[C@@](O)([C@@H](OC(=O)c4ccccc4)C12)C3(C)C (stereo not given in full)	3.09% (active)
